These results are taken from PubChem BioAssay.

A number with no mark means an inactive call. Activity calls are given as the source filed them.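 The calls were made as follows: active = mean z-score across replicates of 1.96 or higher in either the MELAS or the Rieske mutant cell line; inactive = the rest.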

The assay can be described thus: survival rescue of mitochondrial mutant cells in low glucose, primary screen, MELAS cybrids, Rieske KO mouse fibroblasts, CellTiter-Glo (AID 1508586).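 Also: test concentration not given here; z relative to plate mean and SD of compound and empty wells.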 To be noted: MELAS cybrid survival, CellTiter-Glo 48 h, active compounds read high.
`Cc1cc2c(F)c(Oc3ncnn4cc(OCC(C)O)c(C)c34)ccc2[nH]1` (stereo not given): the z-score is -0.638.
Next, `COC1C(O)CC(=O)OC(C)CC=CC=CC(OC2CCC(N(C)C)C(C)O2)C(C)CC(CC=O)C1OC1OC(C)C(OC2C[C@](C)(O)C(O)C(C)O2)C(N(C)C)C1O` (stereo not given in full): -0.212.
Turning to `CC(=O)c1cc([N+](=O)[O-])c(Sc2ccc(F)cc2F)s1`, the z-score is -0.42.
Regarding `C[C@]12C[C@@]3(O)O[C@@H](O1)[C@]1(COC(=O)c4ccccc4)[C@H]3C[C@@]12OC1OC(CO)C(O)C(O)C1O` (stereo not given in full), the z-score is -0.445.
In the case of `O=c1[nH]c(=O)n(C2CC(O)C(CO)O2)cc1C(F)(F)F` (stereo not given) it was -0.198; in that of `CC1(C)O[C@@H]2C[C@H]3[C@@H]4CCC5=CC(=O)C=C[C@]5(C)[C@@H]4C(O)C[C@]3(C)[C@@]2(C(=O)CO)O1` (stereo not given in full), -0.511; in that of `O=C(c1ccccc1)c1ccc2nc(NC(=O)c3csc(C4CCN(c5ncnc6ccsc56)CC4)n3)[nH]c2c1`, -0.654.
In the case of `COc1cc(-c2cc(-c3cccc(O)c3)cnc2N)cc(OC)c1OC` it was -0.34.
As for `CC(=CC(=O)Nc1ccccc1C(=O)O)c1ccc2ccccc2c1`, the z-score is -0.436.
Next, `O=C(c1cn(Cc2cncn2Cc2ccc(Br)cc2)cc1-c1cccc2ccccc12)N1CCOCC1`: -0.128; `C=C[C@]1(C)CC(OC(=O)CSC(C)(C)CNC(=O)C(N)C(C)C)[C@@]2(C)C(C)CC[C@]3(CCC(=O)[C@H]32)C(C)C1O` (stereo not given in full): 6.17 (active); `O=C(O)CC1CC(c2ccccc2)=NO1` (stereo not given): -0.328.
Turning to `COC(=O)C1=COC(OC2OC(CO)C(O)C(O)C2O)[C@H]2C(CO)=CC[C@H]12` (stereo not given in full), the z-score is -0.247.
As for `CC(C)(C(=O)NCC(F)(F)C(F)(F)F)C(=O)NC1C(=O)Nc2ccccc2-c2ccccc21` (stereo not given), the z-score was -0.378.
Next, `CC(NC(=O)Cc1cc(F)cc(F)c1)C(=O)NC1C(=O)N(C)c2ccccc2-c2ccccc21` (stereo not given): -0.38.
Regarding `COc1cc2c(cc1Cc1cccc(Cl)c1F)c(=O)c(C(=O)O)cn2C(CO)C(C)C` (stereo not given), the z-score was -0.198.
As for `CC(C)OC(=O)C(C)N[P@](=O)(OCC1OC(n2ccc(=O)[nH]c2=O)[C@](C)(F)C1O)Oc1ccccc1` (stereo not given in full), the z-score is -0.378.
In the case of `CC1CC(=O)NN=C1c1ccc(NN=C(C#N)C#N)cc1` (stereo not given) it was -0.305.
In the case of `CC(C)(CO)c1cc2cc(NC(=O)C3(c4ccc5c(c4)OC(F)(F)O5)CC3)c(F)cc2n1CC(O)CO` (stereo not given) it was -0.252; in that of `CCCC(C)NC(=O)c1ccc(Cl)c(Cl)c1` (stereo not given), -0.371.
Regarding `COC1O[C@H]2O[C@@]3(C)CC[C@H]4[C@@H](C)CC[C@@H]([C@H]1C)[C@@]24OO3` (stereo not given in full), the z-score was -0.241.
Next, `C[C@]12CC[C@H]3c4ccc(O)cc4CC[C@H]3[C@@H]1CC(O)C2O` (stereo not given in full): -0.421.
In the case of `CNC(=C[N+](=O)[O-])NCCSCc1ccc(CN(C)C)o1` it was -0.3; in that of `CC(O)[C@@H]1C(=O)N2C(C(=O)O)=C(SC3CNC(CNS(N)(=O)=O)C3)C(C)[C@@H]12` (stereo not given in full), -0.367.
Take `CC(C)C(N)C(=O)OCC(CO)OCN1C=NC2C(=O)NC(N)=NC21` (stereo not given): the z-score was -0.0737.
Next, `O=C(NN=Cc1ccc([N+](=O)[O-])o1)c1ccc(O)cc1`: -0.586.
As for `COc1cc(CCc2cc(NC(=O)c3ccc(N4CC(C)NC(C)C4)cc3)n[nH]2)cc(OC)c1` (stereo not given), the z-score is -0.509.
In the case of `O=C(NC1CCN(CCCCC2(C(=O)NCC(F)(F)F)c3ccccc3-c3ccccc32)CC1)c1ccccc1-c1ccc(C(F)(F)F)cc1` it was -0.492; in that of `COc1cc2ncnc(Sc3nnc(C)s3)c2cc1OC`, 2.8 (active); in that of `C=CCNC1=C2CC(C)CC(OC)C(O)C(C)C=C(C)C(OC(N)=O)C(OC)C=CC=C(C)C(=O)NC(=CC1=O)C2=O` (stereo not given), 1.58.
In the case of `Cc1nc(NC(=O)N2CCCC2C(N)=O)sc1-c1csc(C(C)(C)C)n1` (stereo not given) it was -0.368.
For the compound `Cc1cn(C2CC(O)C(CO)O2)c(=O)[nH]c1=O` (stereo not given), the z-score was -0.34.
Next, `COc1ccc2cc1Oc1ccc(cc1)CC1c3cc(c(OC)cc3CCN1C)Oc1c(OC)c(OC)cc3c1C(C2)N(C)CC3` (stereo not given): -0.603.
Next, `CCOC(=O)C(CCc1ccccc1)NC1CSC(c2cccs2)CN(CC(=O)O)C1=O` (stereo not given): -0.343; `CC(=O)SC1CC2=CC(=O)CC[C@]2(C)[C@@H]2CC[C@@]3(C)[C@@H](CC[C@]34CCC(=O)O4)[C@H]12` (stereo not given in full): -0.198.
Next, `CCNc1nc(Nc2cc(F)c(C(=O)N3CCOCC3)cc2OC)ncc1C(F)(F)F`: -0.325; `CN1CCN(C(=O)c2cc3cc(Cl)ccc3[nH]2)CC1`: -0.282; `CC1=NN(c2ccc(C(=O)O)cc2)C(=O)C1=Cc1ccc(-c2cc(C)c(C)cc2[N+](=O)[O-])o1`: -0.321.
Regarding `O=C(O)C1OC(Oc2cc3oc(-c4ccccc4)cc(=O)c3c(O)c2O)C(O)C(O)C1O` (stereo not given), the z-score is -0.174.
With `NC(Cc1c[nH]c2ccc(O)cc12)C(=O)O` (stereo not given), the z-score is -0.256.
